The full list was thinned out, with hits kept by preference.
HIV RNase H inh-1: inhibitors of HIV-1 reverse transcriptase RNase H | 65,000 tested, 1.9% active | RT-RNase H RNA/DNA duplex cleavage, fluorescence | inhibition, % at 10 µM; in the data active means inhibition above about 50%
HIV RNase H inh-2: confirmation of HIV-1 reverse transcriptase RNase H inhibitors. shares compounds with HIV RNase H inh-1. Recombinant RT RNase H, fluorescent RNA/DNA duplex cleavage. inhibition, % at 10 µM. 1,000 tested, 39% active; in the data active means inhibition above about 48%; inconclusive means no clear call, values can overlap the other calls
Hits are given with their value; . = inactive; ? = inconclusive.

SMILES	HIV RNase H inh-1	others
CCCCN(C)CCCNC(=O)c1ccc2c(c1)NC(=O)C(N1CCOCC1)S2 (stereo not given)	.
CCOC(=O)N1CCc2c(sc3c2C(=O)NC(c2ccc(-c4ccc(Cl)cc4)o2)N3)C1 (stereo not given)	74	HIV RNase H inh-2=97
CCn1c(=O)cc(SCC(=O)NCCCN2CCN(c3ccccc3F)CC2)c2ccccc21	.
CCOc1ccccc1NC(=O)CC1NCCNC1=O (stereo not given)	.
CCOc1ccc(-c2cc(NC(=O)Cn3ncc4c3-c3ccccc3OC4)on2)cc1OCC	.
CN(C)c1nc(N)nc(Cn2ccnc2)n1	.
CC1Cc2ccccc2N1Cc1nc2scc(-c3cccs3)c2c(=O)[nH]1 (stereo not given)	.
COc1ccc2c(c1)C(C)=CC(C)(C)N2C(=O)CSc1nnc(-c2ccc(C)cc2)o1	.
CCCCC(SCC(=O)Nc1ccccc1)C(=O)O (stereo not given)	.
Cc1ccc2c(c1)c(-c1ccccc1)nc1nncn12	.
CC(C)c1nc(N2CCN(C(=O)c3ccccc3)CC2)c(C#N)c2c1COC(C)(C)C2	.
Cc1cccn2c(=O)c3cc(C(N)=S)c(=N)n(CCCOC(C)C)c3nc12	69	HIV RNase H inh-2=.
CCCC(=O)Nc1ccc(-c2nc3cc(C)ccc3o2)cc1	.
O=C(NC1CCCCCC1)C1C2C=CC3(CN(Cc4cccnc4)C(=O)C13)O2 (stereo not given)	.
CCCOC(=O)NC(CC)COC(=O)Nc1cc(C)ccc1C (stereo not given)	93	HIV RNase H inh-2=.
CCCC(=O)C1=C(c2ccccc2)C(C#N)(C#N)C(C#N)=C1N	.
O=C1C2C3CCCC3=C3CCCC3C2C(=O)N1c1ccccc1 (stereo not given)	.
COC(=O)c1c(NC(=O)c2ccc(Br)o2)sc(C)c1C	74	HIV RNase H inh-2=.
CC1CCN(c2nc3c(c(=O)[nH]c(=O)n3C)n2Cc2ccccc2Cl)CC1	.
CCOC(=O)CSc1nnc(CNC(=O)c2ccc(OC)cc2)n1C1CCCCC1	.
Cc1cc(-c2ccccc2)n(-c2ccc(C(=O)N3CCN(c4ncccn4)CC3)cc2)n1	.
CCOc1ccc2nc(NC(=O)CN3CCC(n4nnc5cc(F)ccc54)CC3)sc2c1	.
O=C(Nc1nnc(-c2ccco2)s1)c1ccccc1	.
CCC(=O)c1ccc(OCCSc2ncccn2)cc1	.
CCOC(=O)Cc1csc(NC(=O)c2cnc3scc(C)n3c2=O)n1	.
SMILES	HIV RNase H inh-1	others
O=C1NC(c2cccs2)Nc2sc3c(c21)CCCC3 (stereo not given)	93.7	HIV RNase H inh-2=.
CCCN(CCC)S(=O)(=O)c1ccc(C(=O)Nc2nnc(-c3cc(OC)cc(OC)c3)o2)cc1	53	HIV RNase H inh-2=.
CCCc1c(OCCCCc2nn[nH]n2)ccc(C(C)=O)c1O	.
O=S(=O)(Nc1ccc(S(=O)(=O)N2CCCCC2)cc1)c1ccc(Br)s1	.
COC(=O)c1ccc(CSc2nc3c(cnn3-c3ccc(Cl)cc3)c(=O)[nH]2)o1	59	HIV RNase H inh-2=.
Cc1nn(C(=O)N2CCCCC2)c(C)c1CN1C(=O)c2ccccc2C1=O	.
CCOc1cccc(NC(=O)c2ccc(S(=O)(=O)N3CCCC3)cc2)c1	.
CC1(C)CC2(CCO1)OC(=O)CC2C(=O)NCc1ccccc1 (stereo not given)	.
Cc1nn(-c2ccccc2)c2[nH]c(=O)c(CNc3ccc4c(c3)OCCO4)cc12	80	HIV RNase H inh-2=.
CCc1ccccc1NC1=NCC(=O)N1Cc1ccccc1	.
CCOC(=O)N1CCN(C(=O)CCCn2nc(C)c3sc4ccccc4c3c2=O)CC1	.
CN(C)c1nc(SCCOC(=O)Nc2ccccc2)nc(N(C)C)n1	.
COC(=O)[C@H](CCSC)NC(=O)Nc1cc(C)ccc1C	.
CCCCOc1ccccc1-c1cc(C(=O)O)[nH]n1	.
CC(C)OCCCn1c(=N)c(C(N)=S)cc2c(=O)n3ccccc3nc21	.
Cc1ccc(C2C(C#N)=C(N)SC(N)=C2C#N)cc1	66.9	HIV RNase H inh-2=.
COc1ccc(S(=O)(=O)N2Cc3ccccc3CC2C(=O)Nc2nccs2)cc1OC (stereo not given)	.
CCSc1nnc(NC(=O)c2ccccc2)s1	.
CCOc1ccc(CCNC(=O)c2cc3sccc3n2C)cc1OCC	.
C=CCn1c(-c2cc(OC)c(OC)c(OC)c2)n[nH]c1=S	.
CCOC(=O)C1CCCN(C(=O)C2CCN(S(=O)(=O)CC)CC2)C1 (stereo not given)	.
CCOC(=O)Nc1sc(=S)n(C)c1C	.
CCC1CC2(C)NC(=O)c3c(sc4c3CC(C)(C)OC4)N2C1=O (stereo not given)	79	HIV RNase H inh-2=60
CC1CCCCN1c1nnc(NC(=O)Cn2c(=O)oc3ccccc32)s1 (stereo not given)	.
N#Cc1c(N)sc(=S)c2c1CCCC2	66.6	HIV RNase H inh-2=.
SMILES	HIV RNase H inh-1	others
CCOC(=O)c1c(C)[nH]c(C)c1C(=O)CSc1nnc(-c2ccncc2)n1C	.
Cc1nc(N)sc1-c1csc(Nc2ccccc2)n1	.
COc1cccc(CNC(=O)C2CCCN(S(C)(=O)=O)C2)c1 (stereo not given)	.
Cc1cc2cc3c(cc2nc1SCC(=O)N1CCN(C(=O)c2ccco2)CC1)OCO3	.
COc1ccc2ccccc2c1C1CC(=O)N2CN(C3CCCCC3)CSC2=C1C#N (stereo not given)	82	HIV RNase H inh-2=60
O=C(Nc1nc2c(s1)CCCC2)c1cccs1	.
CC1(C)CC(=O)C2=C(C1)N(Cc1ccco1)C(=O)C2(NC(=O)C1CCCCC1)C(F)(F)F (stereo not given)	.
CCCn1c(=O)c(C(=O)Nc2nnc(CC)s2)c(O)c2ccccc21	.
CC(=O)c1sc(NC(=O)C2(F)C(F)(F)C(F)(F)C(F)(F)C(F)(F)C2(F)F)nc1C	.
CCn1c(SCC(=O)N2CCN(c3ccccc3F)CC2)nnc1-c1ccoc1C	.
Cc1cc(C)c(S(=O)(=O)Nc2ccc(O)cc2)cc1C	.
OCCN1CCN(C(=S)c2ccc(Cl)c(Cl)c2)CC1	92.9	HIV RNase H inh-2=66.1
CCCCc1ccc(NC(=O)OC)cc1	.
CCOc1cccc(C(=O)Nc2ccccc2N2CCN(C(=O)C(C)C)CC2)c1	.
CCn1c(SCC(=O)N(Cc2ccccc2)C2CCS(=O)(=O)C2)nc2ccccc2c1=O (stereo not given)	.
COC(=O)c1ccc(C2CC(=O)NC3=C2C(=O)CCC3)cc1 (stereo not given)	91	HIV RNase H inh-2=.
COc1ccc(-c2nnc(SCC(=O)c3cccs3)o2)cc1	.
CC(=O)c1ccc(OCC(O)CN2CCN(c3ccccn3)CC2)cc1 (stereo not given)	.
CCc1ccccc1N(CC(=O)N1CCN(c2ccccc2)CC1)S(C)(=O)=O	.
Nc1nc(C(=O)N2CCOCC2)nn1S(=O)(=O)c1ccccc1	.
Cc1ccc(-c2nnn(CC(=O)Nc3ccccc3-c3ccccc3)n2)c(-n2cnnn2)c1	.
Cc1cc(O)c(C(C)C)cc1N=C1CSC(=O)N1	67	HIV RNase H inh-2=?
Cn1nnc2cc(C(=O)NCc3ccco3)ccc21	.
CCSc1nnc(NC(=O)c2cc3c(s2)CCCC3)s1	.
Cc1ccccc1OCc1nc(-c2ccc(NC(=O)c3ccco3)cc2)no1	.
CC(NC(=O)CNC(=O)OCc1ccccc1)C(=O)N1CC(O)CC1C(=O)OCc1ccccc1 (stereo not given)	65.8	HIV RNase H inh-2=.
Cc1ccc(-c2nc3cnccn3c2Nc2ccccc2)o1	88	HIV RNase H inh-2=.
O=C(c1noc2c1CCc1ccccc1-2)N1CCc2ccccc2C1	.
CCOC(=O)c1ccc2c(c1)NC(=O)C(N1CCN(c3ccc(OC)cc3)CC1)S2 (stereo not given)	85	HIV RNase H inh-2=.

Screening results as filed in PubChem BioAssay.
